Assay results as given in PubChem BioAssay.
For some assays here: Potency and affinity values are given separately. Calls of active or inactive are those of the source. Unless noted, no rule for the calls is given here.

What was measured:
[1] = antimalarial activity against Dd2 strain (AID 2302;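 active = growth inhibition above 50% at the single 2 µM test dose, taken to imply half-maximal potency below 2 µM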;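 also: 0% = DMSO untreated growth and 100% = chloroquine plus artemisinin killed control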); details: P. falciparum Dd2 in RBCs, LDH growth readout, 72 h; at 2 µM; stronger effect = higher value
[2] = HepG2 cytotoxicity, primary screen, cytotoxicity control for P. falciparum antimalarial project, cell-based, ATP luminescence (AID 2303;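 active = inhibition above 50%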;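 also: 0% = DMSO wells and 100% = digitonin-killed cells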); details: HepG2 viability, 24-48 h, at 10 µM, stronger effect = higher value
[3] = biological target: L-lactate dehydrogenase (Plasmodium falciparum (isolate CDC / Honduras)) (UniProt Q27743); experiment: PfLDH activity inhibition – cell lysate, 3D7 strain, counter-screen for P. falciparum growth inhibition project (AID 2304);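 also: 0% = vehicle and 100% = reference inhibitor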; details: P. falciparum 3D7 crude extract, LDH APAD/NBT absorbance; at 2 µM; stronger effect = higher value
[4] = inhibition of 3D7 malaria parasite growth – strain 3D7 (AID 2306);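 also: 0% = DMSO wells and 100% = chloroquine plus artemisinin control wells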; details: P. falciparum 3D7 erythrocytic growth, LDH absorbance, 72 h; at 2 µM; stronger effect = higher value
[5] = biological target: Calcium-dependent protein kinase 1 (Plasmodium falciparum (isolate 3D7)) (UniProt P62344); experiment: PfCDPK1 kinase inhibitors, biochemical, TCAMS library (AID 1159585; cut-off not given, nearly all actives have IC50 up to about 0.98 µM;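 also: inhibitors leave more ATP so luminescence rises with inhibition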); details: recombinant PfCDPK1, Kinase-Glo ATP depletion luminescence
[6] = biological target: Plasmodium falciparum protein kinase 6 (PK6, PF3D7_1337100) (UniProt Q8IDW1); experiment: PfPK6 kinase inhibitors, biochemical, TCAMS library (AID 1159586); details: recombinant PfPK6, Kinase-Glo ATP depletion luminescence
[7] = biological target: Protein kinase 7 (PK7), Plasmodium falciparum 3D7 (PF3D7_0213400) (UniProt Q7YTF7); experiment: inhibition of Plasmodium PK7 catalytic activity – biochemical, TCAMS antimalarial set, Kinase-Glo luminescence (AID 1159587); details: recombinant PfPK7, Kinase-Glo ATP depletion luminescence
[8] = biological target: Calcium-dependent protein kinase 4 (Plasmodium falciparum (isolate 3D7)) (UniProt Q8IBS5); experiment: PfCDPK4 kinase inhibitors, biochemical, TCAMS library (AID 1159588; cut-off not given, nearly all actives have IC50 up to about 0.91 µM); details: recombinant PfCDPK4, Kinase-Glo ATP depletion luminescence
Chain of Calcium-dependent protein kinase 4 (Plasmodium falciparum (isolate 3D7)) (Q8IBS5 whole entry, looked up): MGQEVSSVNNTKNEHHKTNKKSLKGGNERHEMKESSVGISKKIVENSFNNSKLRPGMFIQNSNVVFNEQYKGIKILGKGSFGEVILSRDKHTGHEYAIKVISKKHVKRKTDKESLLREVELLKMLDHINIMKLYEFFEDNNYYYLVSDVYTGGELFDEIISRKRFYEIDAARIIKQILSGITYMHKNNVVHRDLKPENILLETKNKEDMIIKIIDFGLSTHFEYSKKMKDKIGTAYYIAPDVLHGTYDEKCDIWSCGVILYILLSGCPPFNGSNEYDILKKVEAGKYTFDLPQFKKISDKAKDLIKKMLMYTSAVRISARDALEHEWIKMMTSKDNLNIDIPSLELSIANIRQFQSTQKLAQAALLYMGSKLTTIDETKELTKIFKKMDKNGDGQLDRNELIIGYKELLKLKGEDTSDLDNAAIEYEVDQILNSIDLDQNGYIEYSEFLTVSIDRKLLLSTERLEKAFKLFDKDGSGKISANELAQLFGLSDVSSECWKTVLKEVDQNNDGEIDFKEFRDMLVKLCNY

Chain of Protein kinase 7 (PK7), Plasmodium falciparum 3D7 (PF3D7_0213400) (Q7YTF7 1-343): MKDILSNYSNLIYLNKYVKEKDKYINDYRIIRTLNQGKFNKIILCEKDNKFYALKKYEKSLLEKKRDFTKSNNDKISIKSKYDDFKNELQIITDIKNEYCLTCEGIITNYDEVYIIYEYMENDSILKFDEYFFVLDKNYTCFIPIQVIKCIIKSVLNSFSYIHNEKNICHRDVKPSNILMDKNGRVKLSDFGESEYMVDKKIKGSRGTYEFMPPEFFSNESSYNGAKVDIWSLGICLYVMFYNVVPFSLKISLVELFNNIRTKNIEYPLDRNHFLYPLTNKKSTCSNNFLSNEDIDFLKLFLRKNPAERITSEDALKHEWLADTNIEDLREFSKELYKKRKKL
Chain of Calcium-dependent protein kinase 1 (Plasmodium falciparum (isolate 3D7)) (P62344 whole entry, looked up): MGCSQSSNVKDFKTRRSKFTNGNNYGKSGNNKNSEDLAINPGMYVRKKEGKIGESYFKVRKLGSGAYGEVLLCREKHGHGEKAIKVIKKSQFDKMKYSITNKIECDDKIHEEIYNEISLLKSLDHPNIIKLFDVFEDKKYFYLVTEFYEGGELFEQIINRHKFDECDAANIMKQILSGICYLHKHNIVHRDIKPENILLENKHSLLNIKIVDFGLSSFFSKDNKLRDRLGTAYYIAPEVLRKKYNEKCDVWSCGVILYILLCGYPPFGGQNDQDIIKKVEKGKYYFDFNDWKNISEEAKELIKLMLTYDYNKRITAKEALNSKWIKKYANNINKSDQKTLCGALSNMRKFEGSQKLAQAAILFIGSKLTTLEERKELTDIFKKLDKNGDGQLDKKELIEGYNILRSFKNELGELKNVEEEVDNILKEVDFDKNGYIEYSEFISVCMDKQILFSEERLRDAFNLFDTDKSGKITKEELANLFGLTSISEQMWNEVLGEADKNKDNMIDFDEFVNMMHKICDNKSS
Chain of Plasmodium falciparum protein kinase 6 (PK6, PF3D7_1337100) (Q8IDW1 1-305): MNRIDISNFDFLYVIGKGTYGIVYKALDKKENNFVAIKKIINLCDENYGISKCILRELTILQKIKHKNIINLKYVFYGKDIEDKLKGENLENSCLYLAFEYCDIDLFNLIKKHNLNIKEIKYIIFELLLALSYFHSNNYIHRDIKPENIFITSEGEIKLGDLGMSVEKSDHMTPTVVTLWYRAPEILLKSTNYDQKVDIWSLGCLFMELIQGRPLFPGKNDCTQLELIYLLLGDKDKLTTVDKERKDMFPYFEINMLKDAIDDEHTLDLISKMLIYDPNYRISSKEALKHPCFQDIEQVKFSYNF
Chain of L-lactate dehydrogenase (Plasmodium falciparum (isolate CDC / Honduras)) (Q27743 whole entry, looked up): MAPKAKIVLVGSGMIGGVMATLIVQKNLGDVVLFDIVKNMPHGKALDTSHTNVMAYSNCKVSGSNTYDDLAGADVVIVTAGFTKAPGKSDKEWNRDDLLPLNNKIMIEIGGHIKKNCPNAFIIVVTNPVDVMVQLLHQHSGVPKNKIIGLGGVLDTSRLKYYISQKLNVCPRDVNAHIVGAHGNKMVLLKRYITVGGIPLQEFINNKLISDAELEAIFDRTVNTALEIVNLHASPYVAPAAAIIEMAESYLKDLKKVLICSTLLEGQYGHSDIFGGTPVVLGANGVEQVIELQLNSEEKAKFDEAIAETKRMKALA

O=c1cc(-c2ccc3ccccc3c2)[nH]c2ccccc12
inactive: growth inhibition [1] 44% | inhibition [2] 25% | inhibition [3] -3% | outcome [5] | outcome [6] | outcome [7] | outcome [8]
active: growth inhibition [4] 81%

COc1ccc(/C=C/C(=O)NCCCCCN2CCC(c3c[nH]c4ccccc34)CC2)cc1O
inactive: growth inhibition [1] 1% | inhibition [2] 9% | inhibition [3] -5% | outcome [5] | outcome [6] | outcome [7] | outcome [8]
active: growth inhibition [4] 91%

CCOc1cc(CC)ccc1C1CCN(CCCCNC(=O)c2ccc(NC(=O)c3ccc(Cl)cc3)cc2)CC1
inactive: inhibition [2] 11% | inhibition [3] 5% | outcome [5] | outcome [6] | outcome [7] | outcome [8]
active: growth inhibition [1] 58% | growth inhibition [4] 101%

Cc1cccc2[nH]c(-c3cccc(-c4ccc(NC(=O)Nc5ccc(Cl)cc5)cc4)c3)nc12
active: growth inhibition [1] 96% | inhibition [2] 63% | growth inhibition [4] 100%
inactive: inhibition [3] 0% | outcome [5] | outcome [6] | outcome [7] | outcome [8]

CC1(C)N=C(N)N=C(N)N1OCCCOc1ccc(N)cc1
active: growth inhibition [1] 95% | inhibition [2] 66% | growth inhibition [4] 96%
inactive: inhibition [3] 1% | outcome [5] | outcome [6] | outcome [7] | outcome [8]

O=C(Nc1ccc(Cl)cc1)c1ccc(CN2CCCN(Cc3ccc(F)cc3)CC2)cc1
active: growth inhibition [4] 91%
inactive: growth inhibition [1] 8% | inhibition [2] 48% | inhibition [3] 6% | outcome [5] | outcome [6] | outcome [7] | outcome [8]

CN1CCC(Oc2ccc(CN3CC[C@H](NC(=O)c4ccc(F)c(F)c4)C3)c3ccccc23)C1 (stereo partly specified)
inactive: growth inhibition [1] 27% | inhibition [2] 20% | inhibition [3] 2% | outcome [5] | outcome [6] | outcome [7] | outcome [8]
active: growth inhibition [4] 91%

COc1ccc(-c2ccc(NC(=O)c3cccc(F)c3)cc2)cc1CN1CCCN(C)CC1
inactive: growth inhibition [1] 49% | inhibition [2] 32% | inhibition [3] -1% | outcome [5] | outcome [6] | outcome [7] | outcome [8]
active: growth inhibition [4] 100%

O=C(CC1SC(N2N=C(c3cccs3)CC2c2ccccc2)=NC1=O)Nc1ccccc1F (stereo unspecified)
inactive: inhibition [2] 9% | inhibition [3] -2% | outcome [5] | outcome [6] | outcome [7] | outcome [8]
active: growth inhibition [1] 76% | growth inhibition [4] 87%

c1ccc(CNCc2cccc(-c3csc(-c4nc5ccccc5[nH]4)c3)c2)cc1
active: growth inhibition [1] 54% | growth inhibition [4] 102%
inactive: inhibition [2] 24% | inhibition [3] -3% | outcome [5] | outcome [6] | outcome [7] | outcome [8]

COc1ccc2nccc([C@@H](O)CN3CCC(NCCOc4ccncc4)CC3)c2c1
active: growth inhibition [4] 100%
inactive: growth inhibition [1] -1% | inhibition [2] 11% | inhibition [3] 1% | outcome [5] | outcome [6] | outcome [7] | outcome [8]

Cn1nc(C(F)(F)F)c(-c2ccc(F)cc2)c1NC(=O)Nc1ccc(F)cc1
active: growth inhibition [1] 99% | growth inhibition [4] 100%
inactive: inhibition [2] 5% | inhibition [3] -2% | outcome [5] | outcome [6] | outcome [7] | outcome [8]

O=C(NC1CCC(N2CCN(c3cccc(C(F)(F)F)c3)CC2)CC1)c1cc2ccccc2[nH]1 (stereo unspecified)
active: growth inhibition [4] 99%
inactive: growth inhibition [1] 22% | inhibition [2] 23% | inhibition [3] 0% | outcome [5] | outcome [6] | outcome [7] | outcome [8]

Nc1ncc(-c2ccsc2)cc1-c1nc2ccccc2[nH]1
inactive: growth inhibition [1] 8% | inhibition [2] 33% | inhibition [3] -2% | outcome [5] | outcome [6] | outcome [7] | outcome [8]
active: growth inhibition [4] 99%

CCOc1cc(C(=O)NCCc2ccc(Cl)c(Cl)c2)ccc1-c1nc2ccc(Cl)cc2[nH]1
active: growth inhibition [4] 100%
inactive: growth inhibition [1] 47% | inhibition [2] 9% | inhibition [3] -4% | outcome [5] | outcome [6] | outcome [7] | outcome [8]

COc1ccccc1C(=O)Nc1ccc(Nc2nc(C)cc(N3CCOCC3)n2)cc1
inactive: growth inhibition [1] 22% | inhibition [2] 28% | inhibition [3] -3% | outcome [5] | outcome [6] | outcome [7] | outcome [8]
active: growth inhibition [4] 98%

Cc1ccc(C(=O)NC2CCN(CCNC(=O)Nc3cc(C)nc4ccccc34)CC2)cc1
active: growth inhibition [1] 76% | growth inhibition [4] 98%
inactive: inhibition [2] -12% | inhibition [3] -8% | outcome [5] | outcome [6] | outcome [7] | outcome [8]

COc1cc(NCC2(CNCc3cn(Cc4ccccc4)c4ccccc34)CCCCC2)nc2ccccc12
inactive: growth inhibition [1] 12% | inhibition [3] 5% | outcome [5] | outcome [6] | outcome [7] | outcome [8]
active: inhibition [2] 65% | growth inhibition [4] 95%

COc1cc(Cc2cnc(N)nc2N)cc(OCCCCCCN2C(=O)c3ccccc3C2=O)c1OC
inactive: growth inhibition [1] 3% | inhibition [2] 15% | inhibition [3] 2% | outcome [5] | outcome [6] | outcome [7] | outcome [8]
active: growth inhibition [4] 95%

c1ccc(CN2CCN(CCNc3c4ccccc4nc4ccccc34)CC2)cc1
active: growth inhibition [1] 97% | growth inhibition [4] 100%
inactive: inhibition [2] 44% | inhibition [3] 9% | outcome [5] | outcome [6] | outcome [7] | outcome [8]

Cc1nc(N/C=C/c2ccc(O)cc2)cc(N2CCCC2)n1
active: growth inhibition [1] 54% | growth inhibition [4] 93%
inactive: inhibition [2] -11% | inhibition [3] -2% | outcome [5] | outcome [6] | outcome [7] | outcome [8]

Cc1cccc2[nH]c(-c3ccc(-c4ccc(CN5CCN(CCO)CC5)cc4)s3)nc12
active: growth inhibition [4] 92%
inactive: growth inhibition [1] 47% | inhibition [2] 34% | inhibition [3] 0% | outcome [5] | outcome [6] | outcome [7] | outcome [8]

CN1CCCC(CN2CCN(Cc3cccc(-c4ccc(-c5nc6ccc(C(F)(F)F)cc6[nH]5)cc4)c3)CC2)C1 (stereo unspecified)
active: growth inhibition [1] 96% | inhibition [2] 100% | growth inhibition [4] 99%
inactive: inhibition [3] 5% | outcome [5] | outcome [6] | outcome [7] | outcome [8]

CCCCCCc1c(C)[nH]c2cc(OC)ccc2c1=O
inactive: inhibition [2] 10% | inhibition [3] 3% | outcome [5] | outcome [6] | outcome [7] | outcome [8]
active: growth inhibition [1] 97% | growth inhibition [4] 97%

CC(=O)Nc1cccc(C(=O)Nc2cccc(-c3ccc(-c4nc5c(C)cccc5[nH]4)s3)c2)c1
inactive: growth inhibition [1] 26% | inhibition [3] 4% | outcome [5] | outcome [6] | outcome [7] | outcome [8]
active: inhibition [2] 75% | growth inhibition [4] 99%

CN(c1ccccc1)c1ccnc(/N=C(\N)Nc2ccc(Cl)cc2)n1
inactive: growth inhibition [1] 6% | inhibition [2] 30% | inhibition [3] -1% | outcome [5] | outcome [6] | outcome [7] | outcome [8]
active: growth inhibition [4] 87%

N#CC(c1ccc(F)cc1)c1ccc2c(C(F)(F)F)cc(C(F)(F)F)nc2n1 (stereo unspecified)
inactive: inhibition [2] 9% | inhibition [3] 2% | outcome [5] | outcome [6] | outcome [7] | outcome [8]
active: growth inhibition [1] 89% | growth inhibition [4] 97%

Cc1cc(N[C@@H](CC(C)C)C(=O)NCCOc2ccccc2)nc(NCCOc2ccccc2)n1
active: growth inhibition [4] 89%
inactive: growth inhibition [1] 6% | inhibition [2] -4% | inhibition [3] -2% | outcome [5] | outcome [6] | outcome [7] | outcome [8]

CC(C)n1c(CC2CCN(CC3CCN(C(=O)/C=C/c4ccc(Cl)c(Cl)c4)CC3)CC2)nc2ccccc21
active: growth inhibition [4] 101%
inactive: growth inhibition [1] 23% | inhibition [2] 19% | inhibition [3] -3% | outcome [5] | outcome [6] | outcome [7] | outcome [8]

O=C1COc2ccccc2N1C/C=C(\CN1CCC(c2ccccc2)CC1)c1cc(Cl)cc(Cl)c1
inactive: inhibition [2] 14% | inhibition [3] -4% | outcome [5] | outcome [6] | outcome [7] | outcome [8]
active: growth inhibition [1] 72% | growth inhibition [4] 91%

O=c1cc(NCCCNCc2ccc3c(c2)OC(F)(F)O3)[nH]c2ccccc12
active: growth inhibition [1] 94% | growth inhibition [4] 100%
inactive: inhibition [2] -9% | inhibition [3] -6% | outcome [5] | outcome [6] | outcome [7] | outcome [8]

O=C(/C=C/c1ccc(C(F)(F)F)cc1)NCCCCCN1CCC(c2c[nH]c3ccccc23)CC1
inactive: growth inhibition [1] 22% | inhibition [3] 1% | outcome [5] | outcome [6] | outcome [7] | outcome [8]
active: inhibition [2] 96% | growth inhibition [4] 101%

CCCCCCCCn1c2c(c(=N)c3c1CCC3)CCC2
inactive: inhibition [2] 47% | inhibition [3] -5% | outcome [5] | outcome [6] | outcome [7] | outcome [8]
active: growth inhibition [1] 93% | growth inhibition [4] 99%

CC[C@H]1CN2CCc3cc(OC)c(OC)cc3[C@@H]2C[C@@H]1CC1=NCCc2c1[nH]c1ccc(OCc3ccccc3)cc21
active: growth inhibition [1] 89% | inhibition [2] 57% | growth inhibition [4] 101%
inactive: inhibition [3] -2% | outcome [5] | outcome [6] | outcome [7] | outcome [8]

FC(F)(F)Oc1ccc(Nc2cc(-c3ccncc3)nc(-c3cccnc3)n2)cc1
inactive: inhibition [2] 24% | inhibition [3] 0% | outcome [5] | outcome [6] | outcome [7] | outcome [8]
active: growth inhibition [1] 52% | growth inhibition [4] 94%

O=C(NCc1cccc2ccccc12)C(c1cc2ccccc2o1)N1CCN(C(c2ccccc2)c2ccccc2)CC1 (stereo unspecified)
active: growth inhibition [1] 90% | growth inhibition [4] 99%
inactive: inhibition [2] -3% | inhibition [3] -2% | outcome [5] | outcome [6] | outcome [7] | outcome [8]

Fc1ccc2nc(-c3ccc(-c4ccc(CN5CCCCC5)cc4)s3)[nH]c2c1
active: growth inhibition [1] 100% | growth inhibition [4] 92%
inactive: inhibition [2] 42% | inhibition [3] -2% | outcome [5] | outcome [6] | outcome [7] | outcome [8]
